For 11 compounds, outcome and AC50 results are on record in PubChem BioAssay (EPA / NIEHS).

For assay [1], the target named is Estrogen receptor (Homo sapiens) + Estrogen receptor beta (Homo sapiens) (UniProt P03372+Q92731). In words: OT_ER_ERaERb_1440: Odyssey Thera (OT) 24-hour HEK293T Protein-Complementation Assay for Estrogen Receptor-alpha/-beta Homodimer (AID 2283356).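 Also: heteromer of ER alpha and ER beta binding domains; hits raise reporter fluorescence and both agonists and antagonists give an increase.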 In short, it runs like this:
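HEK293T stably expressing a PCA of ER alpha LBD (aa 310-547) and ER beta LBD (aa 263-489). After 24 h compound exposure, mean fluorescence intensity in nucleus (agonists) or nucleus and cytoplasm (antagonists) measured by laser scanning cytometry versus vehicle.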

For assay [2], the target named is Estrogen receptor beta (Homo sapiens) (UniProt Q92731). The experiment in a line: OT_ER_ERbERb_0480: Odyssey Thera (OT) 8-hour HEK293T Protein-Complementation Assay for Estrogen Receptor-beta/-beta Homodimer (AID 2283357).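 Also: active means signal gain over DMSO baseline.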 In short, it runs like this: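 Readout: increase in mean fluorescence intensity (nucleus for agonists; nucleus plus cytoplasm for antagonists) relative to DMSO, from a reporter-fragment complementation of human ER-beta LBD homodimer in HEK293T cells dosed 8 hours.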
Chain of Estrogen receptor beta (Homo sapiens) (Q92731 whole entry, looked up, the tested form may be a part): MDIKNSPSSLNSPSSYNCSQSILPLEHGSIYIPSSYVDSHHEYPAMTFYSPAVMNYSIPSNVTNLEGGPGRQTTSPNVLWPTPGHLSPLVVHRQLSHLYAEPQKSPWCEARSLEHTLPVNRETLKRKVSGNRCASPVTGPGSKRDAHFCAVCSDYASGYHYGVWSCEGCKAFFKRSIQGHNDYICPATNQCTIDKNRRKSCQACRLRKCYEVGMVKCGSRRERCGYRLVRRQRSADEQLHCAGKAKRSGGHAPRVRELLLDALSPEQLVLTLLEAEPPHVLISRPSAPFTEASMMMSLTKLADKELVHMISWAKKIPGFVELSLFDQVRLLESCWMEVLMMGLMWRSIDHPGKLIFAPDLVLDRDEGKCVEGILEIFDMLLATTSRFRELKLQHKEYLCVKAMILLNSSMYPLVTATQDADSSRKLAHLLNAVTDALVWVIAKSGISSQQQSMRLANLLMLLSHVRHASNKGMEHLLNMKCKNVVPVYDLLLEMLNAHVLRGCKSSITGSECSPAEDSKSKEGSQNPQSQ

A further assay has as its target PGR (gene 5241) (UniProt P06401). In words: NVS_NR_hPR: NovaScreen (NVS) Nuclear Receptor Binding Assay for human Progestron Receptor (PR) (AID 2283360).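 Also: active means loss of bound radioligand signal versus DMSO baseline.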 The procedure, abridged:
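Radioligand competition binding on receptor extracted from T47D cells, read by scintillation counting 18 h after dosing. Loss of signal versus DMSO; primary screen in duplicate at 25 uM, actives followed in concentration series.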

For assay [3], the target named is human Peroxisome Proliferator-activated Receptor alpha (PPARa), PPARA (gene 5465) (UniProt Q07869). The experiment in a line: NVS_NR_hPPARa: NovaScreen (NVS) Nuclear Receptor Binding Assay for human Peroxisome Proliferator-activated Receptor alpha (PPARa) (AID 2283359).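 Also: activity means loss of TR-FRET signal versus DMSO baseline.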 In short, it runs like this:
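Cell-free binding assay with extracted human protein, read by TR-FRET 1 h after chemical dosing. Loss of signal relative to DMSO baseline indicates binding. Primary screen used duplicate single concentration (25 uM); actives followed up in concentration series.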

Assay [4] concerns the target Androgen Receptor/SRC-1 Co-activator, AR (gene 367) (UniProt P10275). In words: OT_AR_ARSRC1_0480: Odyssey Thera (OT) 8-hour HEK293T Protein-Complementation Assay for Androgen Receptor/SRC-1 Co-activator (AID 2283354).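 Also: hits raise the complementation signal above DMSO so AC50 marks enhancers.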 In short, it runs like this: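 HEK293T cells stably expressing AR and SRC-1 fused to split Venus YFP fragments via (Gly4Ser)2 linkers were read 8 h after compound dosing. Complementation was imaged at 488 and 635nm, and nuclear/cytoplasmic fluorescence ratio (488nm) was taken over ≥400 cells; gain-of-signal versus DMSO.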

Assay [5] has as its target Retinoic acid receptor alpha (Homo sapiens) (UniProt P10276). The experiment in a line: NVS_NR_hRAR_Antagonist: NovaScreen (NVS) Nuclear Receptor Binding Assay for human Retinoic Acid Alpha Receptor Antagonism (RAR) (AID 2283358). In short, it runs like this: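 Cell-free TR-FRET binding assay on extracted receptor protein, run in antagonist mode; signal read 2 hours after chemical dosing. Loss of signal was fitted relative to DMSO baseline. Screened at 25 uM in duplicate, actives followed up in concentration series.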

For assay [6], the target named is Nuclear receptor subfamily 1 group I member 2 (Homo sapiens) (UniProt O75469). The experiment in a line: NVS_NR_hPXR: NovaScreen (NVS) Nuclear Receptor Binding Assay for human Pregnane X Receptor (PXR) (AID 2283365).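 Also: a drop in FRET signal versus DMSO baseline means the compound binds.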 The procedure, abridged:
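Cell-free TR-FRET binding assay with extracted human PXR protein, read 2 h after dosing. Primary screen run in duplicate at 25 uM, actives followed in concentration series; loss of signal fitted against DMSO baseline.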

The target of assay [7] is Retinoic acid receptor alpha (Homo sapiens) (UniProt P10276). In words: NVS_NR_hRARa_Agonist: NovaScreen (NVS) Nuclear Receptor Binding Assay for human Retinoic Acid Alpha Receptor Agonism (RAR) (AID 2283361). In short, it runs like this:
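Cell-free TR-FRET binding read-out with extracted human RARα protein, read 2 h after compound addition. Gain of signal scored against DMSO baseline. Primary screen at a single 25 uM in duplicate; actives then retested in concentration series.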

The test system of assay [8] is guinea pig Dopamine Transporter (DAT), gene 100714898. In words: NVS_TR_gDAT: NovaScreen (NVS) Transporter Assay for guinea pig Dopamine Transporter (DAT) (AID 2283369).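 Also: active compounds lower bound radioligand signal relative to DMSO.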 In short, it runs like this: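 Guinea pig striatal membranes, cell-free radioligand binding with filter-based scintillation counting, read 2 h after dosing. Loss of signal versus DMSO baseline; single-concentration primary (25 uM) then concentration-response up to 50 uM.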

Assay [9] has as its target Peroxisome proliferator-activated receptor gamma (Homo sapiens) (UniProt P37231). In words: NVS_NR_hPPARg: NovaScreen (NVS) Nuclear Receptor Binding Assay for human Peroxisome Proliferator-activated Receptor gamma (PPARg) (AID 2283370). In short, it runs like this: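 Cell-free fluorescence polarization binding to human PPARg protein, read 2 h after dosing. Primary screen in duplicate at 25 uM, actives followed in concentration series; loss of signal relative to DMSO scored.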

In assay [10] the target is human Dopamine Transporter (DAT), SLC6A3 (gene 6531) (UniProt Q01959). The experiment in a line: NVS_TR_hDAT: NovaScreen (NVS) Transporter Assay for human Dopamine Transporter (DAT) (AID 2283374).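 Also: activity means loss of bound radioligand signal relative to DMSO.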 In short, it runs like this:
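Cell-free radioligand binding to extracted human DAT protein, read 1 h after dosing by filter-based scintillation counting. Loss of specific binding scored against DMSO baseline; primary screen in duplicate at 25 uM, actives then run in concentration series.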

In assay [11] the target is human Norepinephrine Transporter (NET), SLC6A2 (gene 6530) (UniProt P23975). In words: NVS_TR_hNET: NovaScreen (NVS) Transporter Assay for human Norepinephrine Transporter (NET) (AID 2283377).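 Also: cell-free membrane protein extracted from CHO cells expressing human NET.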 The procedure, abridged: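 Radioligand binding to human NET in cell-free CHO-derived protein preparations, read by filter-based scintillation counting 1 hour after dosing. Loss of signal versus DMSO baseline indicated displacement; primary screening in duplicate at 25 uM, actives then titrated.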

The target in assay [12] is rat Androgen Receptor (AR), Ar (gene 24208) (UniProt P15207). In words: NVS_NR_rAR: NovaScreen (NVS) Nuclear Receptor Binding Assay for rat Androgen Receptor (AR) (AID 2283366). The procedure, abridged: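 Cell-free radioligand binding on extracts of prostate from testosterone-pretreated rats, read by filter-based scintillation counting 18 h after dosing. Loss of bound signal fitted positively versus DMSO; primary screen in duplicate at 25 uM, actives followed up in concentration series.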

Assay [13] addresses guinea pig Sigma Receptor, Non-selective Binding, SIGMAR1 (gene 100135589) (UniProt Q60492). In words: NVS_OR_gSIGMA_NonSelective: NovaScreen (NVS) Nuclear Receptor Binding Assay for guinea pig Sigma Receptor, Non-selective Binding (AID 2283367). In short, it runs like this: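 Guinea pig brain membranes, cell-free radioligand binding; read 1 h after dosing by filter-based scintillation counting. Loss of signal vs DMSO baseline taken as displacement. Primary screen single concentration 25 uM in duplicate; actives retested in concentration series.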

Results filed as inconclusive are left out. Calls of active or inactive are those of the source. The calls were made as follows: active = hit-call score of the fitted dose curve at least 0.9, where 1 is the maximum; inconclusive = response in the unintended direction; inactive = score below 0.9.

Chain of Peroxisome proliferator-activated receptor gamma (Homo sapiens) (P37231 whole entry, looked up): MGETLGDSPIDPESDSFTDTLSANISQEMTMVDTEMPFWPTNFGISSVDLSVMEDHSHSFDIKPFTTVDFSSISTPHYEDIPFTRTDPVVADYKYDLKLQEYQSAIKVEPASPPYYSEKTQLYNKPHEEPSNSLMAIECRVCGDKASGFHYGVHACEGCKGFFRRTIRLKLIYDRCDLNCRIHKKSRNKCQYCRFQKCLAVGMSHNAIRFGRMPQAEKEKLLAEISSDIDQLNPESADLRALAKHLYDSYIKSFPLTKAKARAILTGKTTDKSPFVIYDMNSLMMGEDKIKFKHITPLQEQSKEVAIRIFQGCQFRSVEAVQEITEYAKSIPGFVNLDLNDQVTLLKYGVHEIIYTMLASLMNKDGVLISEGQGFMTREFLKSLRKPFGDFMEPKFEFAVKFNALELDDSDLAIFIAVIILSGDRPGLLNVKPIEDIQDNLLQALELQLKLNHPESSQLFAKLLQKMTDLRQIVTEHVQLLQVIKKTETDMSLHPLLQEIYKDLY
Chain of human Peroxisome Proliferator-activated Receptor alpha (PPARa), PPARA (gene 5465) (Q07869 whole entry, looked up): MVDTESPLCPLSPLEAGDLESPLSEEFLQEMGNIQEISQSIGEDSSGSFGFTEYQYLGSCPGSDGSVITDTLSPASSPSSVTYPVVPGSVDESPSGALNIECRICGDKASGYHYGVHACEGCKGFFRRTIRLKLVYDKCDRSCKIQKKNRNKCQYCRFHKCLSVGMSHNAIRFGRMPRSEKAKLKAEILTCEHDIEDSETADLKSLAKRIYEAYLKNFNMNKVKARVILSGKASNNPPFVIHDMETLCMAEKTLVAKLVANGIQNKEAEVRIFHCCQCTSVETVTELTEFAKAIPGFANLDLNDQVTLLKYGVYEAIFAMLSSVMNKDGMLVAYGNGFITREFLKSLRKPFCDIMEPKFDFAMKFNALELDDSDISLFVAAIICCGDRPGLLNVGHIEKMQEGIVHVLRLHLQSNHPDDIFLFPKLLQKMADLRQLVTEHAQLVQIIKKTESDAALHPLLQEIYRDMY
Chain of Estrogen receptor (Homo sapiens) + Estrogen receptor beta (Homo sapiens) (P03372 whole entry, looked up, the tested form may be a part): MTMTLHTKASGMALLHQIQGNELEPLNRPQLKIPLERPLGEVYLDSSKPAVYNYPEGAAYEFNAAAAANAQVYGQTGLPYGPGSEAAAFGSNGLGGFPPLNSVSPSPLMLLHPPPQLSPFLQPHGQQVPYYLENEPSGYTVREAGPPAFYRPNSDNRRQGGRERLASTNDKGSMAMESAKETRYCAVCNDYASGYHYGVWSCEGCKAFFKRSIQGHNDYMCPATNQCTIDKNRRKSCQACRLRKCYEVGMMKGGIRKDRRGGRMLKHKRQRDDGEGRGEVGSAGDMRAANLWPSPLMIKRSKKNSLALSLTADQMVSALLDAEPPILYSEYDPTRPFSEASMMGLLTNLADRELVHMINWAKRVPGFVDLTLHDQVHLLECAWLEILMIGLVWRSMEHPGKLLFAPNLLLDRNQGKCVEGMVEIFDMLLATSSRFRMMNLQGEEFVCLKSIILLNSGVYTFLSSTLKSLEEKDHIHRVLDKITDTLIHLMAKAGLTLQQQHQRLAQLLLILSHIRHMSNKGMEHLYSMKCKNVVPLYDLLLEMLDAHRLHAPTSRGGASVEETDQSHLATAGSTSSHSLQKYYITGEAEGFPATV
Chain of Estrogen receptor (Homo sapiens) + Estrogen receptor beta (Homo sapiens) (Q92731 whole entry, looked up, the tested form may be a part): as the sequence (Q92731 whole entry, looked up, the tested form may be a part) above
Chain of Retinoic acid receptor alpha (Homo sapiens) (P10276 whole entry, looked up): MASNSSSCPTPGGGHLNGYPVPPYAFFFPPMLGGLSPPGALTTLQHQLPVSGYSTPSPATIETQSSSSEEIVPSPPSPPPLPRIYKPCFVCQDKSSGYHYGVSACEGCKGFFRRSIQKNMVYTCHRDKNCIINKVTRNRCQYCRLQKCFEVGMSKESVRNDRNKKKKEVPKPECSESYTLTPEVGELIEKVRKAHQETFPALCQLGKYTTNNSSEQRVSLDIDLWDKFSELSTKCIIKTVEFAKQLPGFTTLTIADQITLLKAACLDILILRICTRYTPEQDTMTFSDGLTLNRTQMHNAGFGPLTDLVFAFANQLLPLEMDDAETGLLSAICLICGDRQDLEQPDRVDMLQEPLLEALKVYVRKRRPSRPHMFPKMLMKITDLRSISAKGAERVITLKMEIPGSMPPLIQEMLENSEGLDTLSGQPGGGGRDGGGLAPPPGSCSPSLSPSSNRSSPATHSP
Chain of Androgen Receptor/SRC-1 Co-activator, AR (gene 367) (P10275 whole entry, looked up, the tested form may be a part): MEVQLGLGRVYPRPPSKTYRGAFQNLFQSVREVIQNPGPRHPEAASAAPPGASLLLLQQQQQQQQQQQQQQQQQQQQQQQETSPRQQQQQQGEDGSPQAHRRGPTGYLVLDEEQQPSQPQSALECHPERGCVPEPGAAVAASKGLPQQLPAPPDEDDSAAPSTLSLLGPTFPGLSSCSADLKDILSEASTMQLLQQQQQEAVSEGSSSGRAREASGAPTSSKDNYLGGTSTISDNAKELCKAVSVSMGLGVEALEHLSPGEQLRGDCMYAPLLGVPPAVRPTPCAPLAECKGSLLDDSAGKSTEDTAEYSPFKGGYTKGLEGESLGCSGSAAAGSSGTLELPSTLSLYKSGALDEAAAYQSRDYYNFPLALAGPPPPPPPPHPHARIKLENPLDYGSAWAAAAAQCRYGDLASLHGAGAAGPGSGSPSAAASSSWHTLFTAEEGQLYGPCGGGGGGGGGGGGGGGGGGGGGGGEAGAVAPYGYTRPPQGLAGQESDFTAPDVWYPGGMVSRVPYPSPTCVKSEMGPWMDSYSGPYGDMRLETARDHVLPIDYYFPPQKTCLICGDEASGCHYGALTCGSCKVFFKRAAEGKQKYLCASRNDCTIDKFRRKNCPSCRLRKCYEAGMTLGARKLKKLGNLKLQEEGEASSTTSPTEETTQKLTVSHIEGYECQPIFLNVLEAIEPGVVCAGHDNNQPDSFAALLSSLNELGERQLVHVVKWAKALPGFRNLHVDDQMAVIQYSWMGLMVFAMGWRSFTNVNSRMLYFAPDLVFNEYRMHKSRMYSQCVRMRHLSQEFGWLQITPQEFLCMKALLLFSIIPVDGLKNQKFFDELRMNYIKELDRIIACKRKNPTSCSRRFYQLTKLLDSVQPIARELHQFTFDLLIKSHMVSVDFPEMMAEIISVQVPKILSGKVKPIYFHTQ
Chain of PGR (gene 5241) (P06401 whole entry, looked up): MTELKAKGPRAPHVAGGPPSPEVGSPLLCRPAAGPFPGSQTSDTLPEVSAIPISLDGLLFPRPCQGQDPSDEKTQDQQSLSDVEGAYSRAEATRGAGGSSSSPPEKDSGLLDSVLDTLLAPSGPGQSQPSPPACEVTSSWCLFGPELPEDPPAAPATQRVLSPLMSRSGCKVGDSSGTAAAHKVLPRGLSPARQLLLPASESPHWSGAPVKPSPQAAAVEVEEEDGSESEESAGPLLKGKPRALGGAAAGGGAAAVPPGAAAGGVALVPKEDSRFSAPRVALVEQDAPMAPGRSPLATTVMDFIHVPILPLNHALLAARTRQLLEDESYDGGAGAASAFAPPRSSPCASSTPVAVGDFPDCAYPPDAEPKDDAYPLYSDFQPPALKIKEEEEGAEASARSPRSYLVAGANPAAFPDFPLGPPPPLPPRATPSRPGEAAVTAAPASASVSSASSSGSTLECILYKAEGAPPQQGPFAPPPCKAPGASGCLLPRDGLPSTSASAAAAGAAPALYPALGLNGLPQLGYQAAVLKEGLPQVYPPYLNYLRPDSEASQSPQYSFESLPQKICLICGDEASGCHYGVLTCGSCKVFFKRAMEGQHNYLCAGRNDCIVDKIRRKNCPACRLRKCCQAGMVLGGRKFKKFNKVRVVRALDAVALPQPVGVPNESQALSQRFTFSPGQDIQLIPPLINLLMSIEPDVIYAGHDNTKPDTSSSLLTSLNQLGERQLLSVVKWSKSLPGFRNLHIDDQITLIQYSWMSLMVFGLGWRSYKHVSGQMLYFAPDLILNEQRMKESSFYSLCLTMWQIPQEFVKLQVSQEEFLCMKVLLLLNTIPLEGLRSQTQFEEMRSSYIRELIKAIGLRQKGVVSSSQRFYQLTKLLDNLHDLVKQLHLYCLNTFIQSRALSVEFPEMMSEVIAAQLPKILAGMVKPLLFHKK

On to `OC[C@H]1O[C@@](CO)(O[C@H]2O[C@H](CO)[C@@H](O)[C@H](O)[C@H]2O)[C@@H](O)[C@@H]1O`, for which the result (in assay [1]; in assay [2]; with PGR (gene 5241)) was inactive.
On to `O=C(O)c1ccc2c(c1)nc(C(=O)NC1CCN(C3CC3)CC1)n2Cc1cc(-c2ccc(Cl)s2)on1`, for which the outcome in assay [1], in assay [2] and in assay [3] was inactive.
As to `NC(=O)N(O)[C@@H]1COc2cc(OCc3ccccc3)ccc21`, the outcome in [1] and in assay [2] was inactive.
As to `COc1cc2c(c(OC)c1OC)-c1ccc(OC)c(=O)cc1[C@@H](NC(C)=O)CC2`, the call in assay [4], in assay [1] and in assay [2] was inactive.
As for `Cc1nc(-c2ccccn2)ncc1C(=O)Nn1cc(C)c2cc(F)ccc21`, the result in assay [4], in [1], in assay [2], in [5] and in assay [6] was inactive.
As for `COc1cc(C(C)C)c2c(c1)S(=O)(=O)N(COc1cc(=O)n3cccc(OCCN4CCCCC4)c3n1)C2=O`, the AC50 in assay [4] was 18.1 µM (active); in [8], 4.1 µM (active); in assay [9], 6.25 µM (active); in assay [10], 2.87 µM (active); in [11], 4.47 µM (active). The result in [5], in assay [3] and in assay [7] was inactive.
As to `OC(Cn1cncn1)(Cn1cncn1)c1ccc(F)cc1F`, the outcome in assay [1] was inactive.
Consider `O=C(O)[C@H](O)[C@@H](O)C(=O)O`, for which the outcome (in [1]; in assay [2]; with PGR (gene 5241)) was inactive.
As for `CCCCCCCCCCCCCCCCOS(=O)(=O)O`, the result in assay [4], in assay [1], in [2] and in [3] was inactive. Also, the AC50 is 12.5 µM (active) in assay [6], 3.03 µM (active) in [12], 1.64 µM (active) in [9] and 19.6 µM (active) in assay [11].
On to `O=S1(=O)CCCO1`, for which the result in assay [1] and in [2] was inactive.
Consider `Cc1ncc([C@@H](CCCCCCc2ccc3c(n2)NCCC3)CC(=O)O)cn1`, for which the outcome in [1], in assay [2], in [3] and in assay [9] was inactive. Also, the AC50 in assay [13] is 14.5 µM (active).

By AC50 is commonly meant the concentration giving half of the maximal activity seen.
